This passage reports fluorescence intensity results from PubChem BioAssay AID624483 (NMMLSC, 2012).

Screen size: about 360,000 compounds; about 11,000 (3.1%) were called active. Not shown: some 2% with an inconclusive outcome. For the sample, actives were picked, then their nearest neighbours and some compounds at random. Unmarked numbers belong to inactive results. Cut-off read from the data, not from the text of the source: active = fluorescence intensity above about 16000; inconclusive = no clear call, values can overlap the other calls; inactive = below that.

A short description of this assay: compound fluorescence in toxin protease inhibitor counterscreen, primary screen, artefact control for toxin protease inhibitor project, biochemical, multiplex microsphere, HTS (AID 624483). The settings on record: compound autofluorescence counterscreen, microsphere flow cytometry; active compounds read high. (The purpose of a counterscreen is to sort out artefacts and off-target activity.)
In the case of `COc1ccc(CCNC(=O)COC(=O)/C=C/c2cccs2)cc1OC`, the fluorescence intensity was 3190.

Regarding `Cn1c2c(c(=O)n(C)c1=O)C(c1cccc(F)c1)C(C#N)=C(N)O2` (configuration not stated), the fluorescence intensity is 4470.

With `Cc1cc(N2C(=O)c3ccc(C(=O)NCc4ccccc4)cc3C2=O)no1`, the fluorescence intensity was 17400 (active).

As to `CCOc1ccc(C(=O)COC(=O)c2ccc(-n3cnnn3)cc2)cc1`, the fluorescence intensity was 5640.

On to `Cc1ccc(F)c(S(=O)(=O)NC(=O)C2(C)CCN2C(=O)c2ccco2)c1` (configuration not stated), for which the fluorescence intensity is 3860.

Consider `Cc1ccccc1S(=O)(=O)N1[C@@H](c2cccc(Cl)c2)C(C(=O)OC(C)(C)C)=CC[C@H]1c1ccc(Cl)cc1`, for which the fluorescence intensity is 4430.

Regarding `CCOC(=O)C1=C(CN2CCc3ccccc32)NC(=O)NC1c1cccc([N+](=O)[O-])c1` (configuration not stated), the fluorescence intensity was 15000.

On to `CCC(=O)N(Cc1ccccc1)c1ccccn1`, for which the fluorescence intensity is 20800 (active).

Turning to `COC(=O)c1ccc2c(=O)n(CCN3CCOCC3)c(SCC(=O)Nc3cccc(OC)c3)nc2c1`, the fluorescence intensity was 5360.

Turning to `CN(C)CCN1CCN(c2cc(-c3cccc(Cl)c3)nc3ccnn23)CC1`, the fluorescence intensity was 3570.

For the molecule `CCn1c(=O)cc(OCC(=O)NCCCN2CCN(c3cccc(Cl)c3)CC2)c2ccccc21`, the fluorescence intensity is 20500 (active).

`C/C(CCc1ccccc1)=N\NC(=O)c1ccc(CN2CCOCC2)cc1`: the fluorescence intensity is 2210.

Regarding `C#CCN(C[C@H]1[C@H](OC(=O)NC2CCCC2)[C@H](OC(=O)NC2CCCC2)C[C@H]2C(=O)N(c3ccccc3)C(=O)[C@@H]12)S(=O)(=O)c1ccc(C)cc1`, the fluorescence intensity is 3750.

Take `Oc1ccc(Cl)cc1/C=N/c1nc2ccccc2[nH]1`: the fluorescence intensity is 22500 (active).

For the molecule `Cc1ccc(/C=N/NC(=O)Cn2ccc(C(F)(F)F)n2)o1`, the fluorescence intensity is 2150.

With `Cc1ccc(C(=O)c2c(NC(=O)c3ccccc3)sc(C)c2C)cc1`, the fluorescence intensity was 24600 (active).

On to `Cc1ccc(N2C(=O)CC(Nc3cccc4ccccc34)C2=O)cc1` (configuration not stated), for which the fluorescence intensity was 3720.

Regarding `O=C(O)CSc1c2c(nc3cc(C(=O)Nc4cccc(C(F)(F)F)c4)ccc13)CCCC2`, the fluorescence intensity was 5110.

Take `COc1ccc(S(=O)(=O)N2CCCCC2c2cc(C(=O)NCc3ccc(F)cc3)no2)cc1` (configuration not stated): the fluorescence intensity is 2840.

Turning to `Cc1cc(/C=N/NC(N)=O)c(C)n1C1CCCCC1`, the fluorescence intensity is 5160.

As for `Cc1nnc(SCc2ccc(C(=O)c3ccc(Cl)cc3)o2)n1-c1ccccc1`, the fluorescence intensity is 6940.

Turning to `C[N+](C)(C)CCNC(=O)c1c[nH]c2ccccc12`, the fluorescence intensity was 5520.

With `CC1(C(=O)O)CCN1C(=O)/C=C/c1ccccc1` (configuration not stated), the fluorescence intensity was 3910.

Consider `CN(C)C(CNC(=O)c1ccc(OCc2cn3ccccc3n2)cc1)c1ccco1` (configuration not stated), for which the fluorescence intensity is 4090.

In the case of `CCOc1ccc2c(c1)cc(CN(C(=O)CC)C1CCCCC1)c1nnnn12`, the fluorescence intensity was 3990.

As for `CN(C(=O)c1cccc(NC(=O)C2CCN(C(=O)OC(C)(C)C)CC2)c1)C1CCC1`, the fluorescence intensity is 4250.

For `CC1(C(=O)Nc2cccnc2)Cc2c(-c3ccccc3)ccnc2O1` (configuration not stated), the fluorescence intensity was 2820.

For `COc1cccc(N(CC(=O)NC2CCCC2)C(=O)CCCC(=O)Nc2ccccn2)c1`, the fluorescence intensity is 6270.

For `CCCCn1c(SCC(=O)NCCc2ccc(OC)c(OC)c2)nc2c1c(=O)n(C)c(=O)n2C`, the fluorescence intensity is 22600 (active).

Regarding `Cc1cccc(OCC(O)Cn2c(N3CCCCC3)nc3c2c(=O)[nH]c(=O)n3C)c1` (configuration not stated), the fluorescence intensity was 4090.

On to `S=c1[nH]nc(CSCc2ccc(Cl)cc2Cl)n1-c1ccccc1`, for which the fluorescence intensity was 22300 (active).

Turning to `CN(C)c1cccc(NC(=O)c2ccc(-c3ccc(F)c(F)c3)c3ccoc23)c1`, the fluorescence intensity is 3910.

Consider `CCOc1ccc(NC(=O)N(CCC(C)C)C(C)c2ccco2)cc1` (configuration not stated), for which the fluorescence intensity is 2150.

With `CC(=O)N(O)CCCCCNC(=O)CCC(=O)N(O)CCCCCNC(=O)CCC(=O)N(O)CCCCCNC(=O)CCC(=O)O`, the fluorescence intensity is 3470.

For the molecule `CN(C)C(CNC(=O)CCCOc1ccccc1)c1ccco1` (configuration not stated), the fluorescence intensity is 22900 (active).

For the molecule `CCCNC(=O)C1(C)CCN(Cc2ccc(Cl)c(Cl)c2)C1` (configuration not stated), the fluorescence intensity was 4070.

Consider `COCOc1cccc(CN2CCC(C)(Oc3ccc(SC)cc3)C2)c1` (configuration not stated), for which the fluorescence intensity is 3010.

On to `COCCNC(=O)c1ccc2nc(Cc3ccc(OC)c(OC)c3)oc2c1`, for which the fluorescence intensity was 4160.

`COc1cc(Cl)cc(C2NC(=O)NC(C)=C2C(=O)NCc2ccccc2)c1O` (configuration not stated): the fluorescence intensity is 6250.

Consider `C=CCNC(=O)c1cc2nc(C3CC3)cc(C(F)F)n2n1`, for which the fluorescence intensity is 17500 (active).

As for `COc1cccc(N(CC(=O)NC2CCCC2)C(=O)Cn2nnc(-c3ccc(C)o3)n2)c1`, the fluorescence intensity is 5040.

As to `Cc1c(C(=O)Nc2ccccn2)oc2ccc(Br)cc12`, the fluorescence intensity was 5620.

On to `COc1cccc(NC(=O)C2(C)CCN2Cc2ccccc2Cl)c1` (configuration not stated), for which the fluorescence intensity was 3880.

As to `O=C(O)c1cc(S(=O)(=O)NC2CCCc3ccccc32)ccc1O` (configuration not stated), the fluorescence intensity was 3070.

Turning to `CC1(C(=O)NS(=O)(=O)Cc2cccc(Cl)c2)CCN1C(=O)Cc1ccc(Cl)cc1Cl` (configuration not stated), the fluorescence intensity was 3610.

Take `COCCCn1c(Cc2csc(Nc3cccc(Cl)c3)n2)nnc1SCC(=O)OC1CCCCC1`: the fluorescence intensity was 3010.

`O=C(CSc1nnc(Cn2cnc3ccccc32)o1)c1ccccc1`: the fluorescence intensity is 4020.

Regarding `COc1ccccc1CNc1nc(Nc2ccccc2Cl)c2sccc2n1`, the fluorescence intensity is 3450.

Turning to `CC(C)C1CC2=C(C(=O)OC(C)(C)O2)C(c2ccc(F)cc2)O1` (configuration not stated), the fluorescence intensity is 5880.

Consider `O=C(CCl)Nc1ccc(Sc2ccc(NC(=O)CCl)cc2)cc1`, for which the fluorescence intensity was 4330.

`CN(C)c1nc(N)nc(CSc2nnnn2-c2cccc3ccccc23)n1`: the fluorescence intensity was 16800 (active).

With `CCn1c(SCC(=O)Nc2ccc(Br)cc2)nc2sc3c(c2c1=O)CCN(C)C3`, the fluorescence intensity was 5890.

`CCCS(=O)(=O)N1CCCC(C(=O)NCc2ccco2)C1` (configuration not stated): the fluorescence intensity was 2870.

On to `CC(C)CCNC(=O)C(C)N(C(=O)Cn1nnc(-c2ccc(F)cc2)n1)C1CCCC1` (configuration not stated), for which the fluorescence intensity is 23500 (active).

As to `CC1=C(C(=O)N2CCOCC2)CC(CC(=O)NCCCN(C)C)C(=O)N1Cc1ccc(C(C)(C)C)cc1` (configuration not stated), the fluorescence intensity was 5880.

In the case of `COc1cccc(NC(=O)CN(C)C(=O)Cc2ccc(Cl)cc2Cl)c1`, the fluorescence intensity is 3890.

`CCCCSc1[nH]c(=O)c(C(=O)OCC)cc1C#N`: the fluorescence intensity is 23400 (active).

In the case of `CC1(C(=O)NCc2ccco2)Cc2c(-c3ccc4c(c3)OCO4)ccnc2O1` (configuration not stated), the fluorescence intensity is 4110.

For `CCn1c(CN2C(=O)CSc3ccccc32)n[nH]c1=S`, the fluorescence intensity was 6470.

In the case of `CCCCC(O)C1=C[N+](=O)CC=C1` (configuration not stated), the fluorescence intensity was 4270.

In the case of `O=C(Cc1cccs1)N1CCCC(c2nc(-c3ccc(S(=O)(=O)N4CCCC4)cc3)no2)C1` (configuration not stated), the fluorescence intensity was 16600 (active).

For `CCN1C(=O)[C@@H]2[C@@H]3CN(S(=O)(=O)c4ccccc4C)[C@@H](c4ccc(Cl)cc4)[C@@H]3C(=O)C[C@@H]2C1=O`, the fluorescence intensity was 5460.

`CC(C)(C)NC(=O)c1cc(NC(=O)c2ccco2)cc(NC(=O)c2ccco2)c1`: the fluorescence intensity is 3040.

`COc1ccc(C(=O)NCC[N+](C)(C)C)cc1`: the fluorescence intensity is 5780.

`Cc1ccnc(NC(=O)c2ccoc2C)c1`: the fluorescence intensity is 2220.

For `CC(=O)Nc1cccc(NC(=O)CSc2nccn2Cc2ccc(F)cc2)c1`, the fluorescence intensity is 6150.

For `COc1ccc(CCNC(=O)Nc2ccc3c(c2)c(=O)n(C)n3C)cc1OC`, the fluorescence intensity was 3460.

As for `Cc1cc(C)c2nc(N(CCN(C)C)C(=O)/C=C/c3cccs3)sc2c1`, the fluorescence intensity was 4460.

With `COc1ccccc1NC(=O)C1=C(C)Nc2ncnn2C1c1ccc(C)o1` (configuration not stated), the fluorescence intensity was 2690.

Regarding `CC1CN(C(=O)c2ccc([N+](=O)[O-])s2)CC(C)O1` (configuration not stated), the fluorescence intensity is 6540.

For the molecule `Cc1ccc(-c2nc3c(Cl)cc(C(F)(F)F)cn3c2Cc2cccc(Cl)c2)cc1`, the fluorescence intensity was 5350.

Regarding `CCOC(=O)C1(C)CCCN(C(=O)c2ccc(F)c(Cl)c2)C1` (configuration not stated), the fluorescence intensity was 3580.

Take `COc1ccc(Nc2ccc3ccccc3c2)cc1`: the fluorescence intensity is 3980.

As for `CCOc1cccc(-c2nnc(SCC(=O)NC3CC3)n2C)c1`, the fluorescence intensity is 5480.

For `Cc1nc2c(OCc3cccc(Cl)c3)cccn2c1N(C)CC1CC1`, the fluorescence intensity is 3860.

Regarding `CCc1ccccc1NC(=O)CSc1nnc(CCNC(=O)OC(C)(C)C)o1`, the fluorescence intensity was 6490.

Consider `N=C1c2ccccc2-c2ccccc21`, for which the fluorescence intensity is 3590.

With `OC(c1ccc(Cl)c(F)c1)c1ncc(-c2ccccc2Cl)[nH]1` (configuration not stated), the fluorescence intensity is 3970.

As to `CCOC(=O)c1ccc(N2C(=O)CC(N3CCN(C(=O)c4ccccc4)CC3)C2=O)cc1` (configuration not stated), the fluorescence intensity is 2610.

As for `CC(C)(C)C(=O)c1c(N)[nH]c(C(=O)c2ccccc2)c1-c1ccc(F)cc1`, the fluorescence intensity is 4830.

On to `CCCN(CCC)c1nc2c(C)cccn2c(=O)c1/C=C1/SC(=S)N(Cc2ccco2)C1=O`, for which the fluorescence intensity is 25600 (active).

In the case of `c1ccc(C[C@H]2CNCCN2CCC23CC4CC(CC(C4)C2)C3)cc1`, the fluorescence intensity was 3210.

On to `O=C(NC(c1ccccc1)c1ccccc1)N1CCN(CCO)CC1`, for which the fluorescence intensity was 20400 (active).

For the molecule `CCCc1nc2c([nH]1)C(c1cccnc1)C(C#N)=C(N)O2` (configuration not stated), the fluorescence intensity was 7630.

Regarding `C=CCN1C(=O)C2(C(C(=O)OCC)=C(N)Oc3c2c(=O)oc2ccccc32)c2ccccc21` (configuration not stated), the fluorescence intensity is 4120.

Take `CCN(CCN(C)C)C(=O)c1ccc2nc(C)c(N(C)C(=O)CCc3ccccc3)n2c1`: the fluorescence intensity was 3720.

`CC(=O)Nc1cc(-c2ccc(N3CCN(C)CC3)cc2)cn2c(-c3ccc(F)cc3)cnc12`: the fluorescence intensity was 3850.
